# Experimental data published in PubChem BioAssay (Tox21).
# Inconclusive results are not listed. Activity calls are given as the source filed them. The call rests on the fitted dose curve; in most records, active means well fitted inhibition curve with a large enough effect in the repeat runs; inconclusive means weak or mixed curves; inactive means no such curve, though single readings can be large or run the other way.
# Molecular target: Cytochrome P450 2C9 (Homo sapiens) (UniProt P11712)
# Assay: Cytochrome P450 Family 2 Subfamily C Member 9 (CYP2C9) small molecule antagonists: luciferase reporter qHTS assay (AID 1671198); further: nearly all actives have a fitted effect of over 50% in size
# Conditions: P450-Glo CYP2C9 enzyme assay, luciferin luminescence; series mostly up to 115 µM; activity change, negative = inhibition: at the top concentration
# Excerpt: U.S. Tox21 Program National Center for Advancing Translational Sciences [NCATS] U.S. Environmental Protection Agency [EPA] National Institutes of Environmental Health Sciences [NIEHS] National Toxicology Program [NTP] U.S. Food and Drug Administration [FDA] Tox21 Assay Overview: Cytochrome P450 (CYP) enzymes are membrane-bound hemeproteins that play a key role in metabolism of drugs and xenobiotics. Evaluation of the effect of chemicals on CYP isozymes is useful to minimize the adverse drug reactions and toxicities in drug development process. Tox21 chemicals were tested for their effect on CYP enzyme activities by using P450-Glo (TM) screening systems (Promega Corporation, Madison, WI). These systems provide a luminescent method containing proluciferin substrates and are converted to luciferin products by CYP isozymes. The luciferin products formed are detected with a luciferin detection reagent, and the amount of light produced is proportional to CYP activity. P450-Glo (TM) CYP2C9 screening system (Catalog. No. V9790) was used to detect the compounds that interfere in CYP2C9 activity.
# Tox21 Assay Protocol Summary: Two ul of enzyme-substrate mix was dispensed into medium binding white/solid 1536-well plates (Greiner Bio-One North America Inc., Monroe, NC) using a BioRaptr Flying Reagent Dispenser (FRD, Beckman Coulter, Brea, CA). […] The assay plates were incubated at room temperature for 10 min. Then 2 ul of NADPH regeneration solution was added to each well of the assay plates using an FRD and incubated at 37C for 1 h. The reaction was stopped by adding 4 ul of detection reagent using an FRD and after 20 min incubation at room temperature the luminescence signal was measured using a ViewLux plate reader (Perkin Elmer, Shelton, CT). Data were expressed as relative luminescence units.
# On the % scale 0 is the no-effect control and ±100 the full control effect; potency means the concentration at half of the fitted maximal effect.
# Cytochrome P450 2C9 (Homo sapiens), sequence (P11712 whole entry, looked up): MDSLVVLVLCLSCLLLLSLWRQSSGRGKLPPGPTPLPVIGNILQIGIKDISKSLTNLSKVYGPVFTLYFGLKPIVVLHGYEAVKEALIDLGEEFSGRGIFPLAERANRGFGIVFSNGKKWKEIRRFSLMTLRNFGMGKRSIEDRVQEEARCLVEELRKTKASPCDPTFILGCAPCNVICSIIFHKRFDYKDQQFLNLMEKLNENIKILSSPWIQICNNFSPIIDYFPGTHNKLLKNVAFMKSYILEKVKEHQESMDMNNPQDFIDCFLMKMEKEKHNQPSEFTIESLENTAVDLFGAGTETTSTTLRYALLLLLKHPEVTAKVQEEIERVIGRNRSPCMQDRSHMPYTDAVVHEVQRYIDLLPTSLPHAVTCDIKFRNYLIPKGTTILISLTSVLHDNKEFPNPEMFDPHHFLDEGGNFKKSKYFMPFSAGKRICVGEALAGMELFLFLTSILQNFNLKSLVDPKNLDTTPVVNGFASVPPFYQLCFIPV
SMILES,"activity change, negative = inhibition",Potency
NCc1ccco1,1.15% (inactive),
C1CCSC1,0.318% (inactive),
CC(C)(C)c1cc(CCC(=O)OCCSCCOC(=O)CCc2cc(C(C)(C)C)c(O)c(C(C)(C)C)c2)cc(C(C)(C)C)c1O,,2.19 µM (active)
O=C1C=CC(=O)N1c1cccc(N2C(=O)C=CC2=O)c1,,6.33 µM (active)
O=C1CCC(=O)N1,-6.05% (inactive),
Cc1ccc2n[nH]nc2c1,10.4% (inactive),
C=C[Si](C)(C)Cl,-1.65% [at 10.5 µM] (inactive),
Clc1ccc2c(Cl)ccnc2c1,11.3% (inactive),
CC(C)c1ccc2sc3ccccc3c(=O)c2c1,,11.2 µM (active)
C/C=C/C(=O)C1=C(C)C=CCC1(C)C,-1.32% (inactive),
Oc1cccc2c(O)cccc12,,22.4 µM (active)
C/C(=N\[Si](C)(C)C)O[Si](C)(C)C,-2.9% (inactive),
CCCCC/C=C\C=C\C(=O)OCC,,13.2 µM (active)
S=C1NC=NC2N=CNC12 (stereo not given),,39.9 µM (active)
CCCCNc1ccc(NCCCC)c2c1C(=O)c1ccccc1C2=O,-1.25% [at 23.6 µM] (inactive),
Nc1ccc(Oc2cccc(Oc3ccc(N)cc3)c2)cc1,,6.33 µM (active)
CC(C)=NNC(N)=S,-14.7% (inactive),
CCCCCCCCCCCCCCCCC(C(=O)O)C(O)(CC(=O)O)C(=O)O (stereo not given),3.12% [at 53 µM] (inactive),
C=CC(=O)OCCOC1C2CCC1C1CC=CC12 (stereo not given),-18.2% [at 23.6 µM] (inactive),
CC(C)(c1ccc(Oc2ccc(N)cc2)cc1)c1ccc(Oc2ccc(N)cc2)cc1,,2.52 µM (active)

SMILES,"activity change, negative = inhibition",Potency
Oc1ccc(C2(c3ccc(O)c(C4CCCCC4)c3)CCCCC2)cc1C1CCCCC1,,2.52 µM (active)
NC(=O)C1CO1 (stereo not given),0.423% (inactive),
CC1(C)[C@H]2CC[C@]1(C)C(=O)C2,4.6% (inactive),
COc1c(Br)cc(Br)c(C)c1Br,-6.41% (inactive),
COC(=O)c1ccc([N+](=O)[O-])cc1,-7.1% (inactive),
CCN(CC)c1ccc(C=O)cc1,53.6% (inactive),
Cn1c(=O)[nH]c2ncn(C)c2c1=O,0.533% (inactive),
O=S(=O)(c1ccc(OCc2ccccc2)cc1)c1ccccc1O,,39.9 µM (active)
CCCCCCCC/C=C\CCCCCCCC(=O)N(CCO)CCO,,14.1 µM (active)
CCC1(C)C(=O)N(Cl)C(=O)N1Cl (stereo not given),-11.7% (inactive),
N#Cc1nc(Cl)c(Cl)c(Cl)c1Cl,,79.6 µM (active)
CCC(C)(C)c1ccc(CC(C)CN2C[C@@H](C)O[C@@H](C)C2)cc1 (stereo not given in full),,27.5 µM (active)
C=C1CC[C@H]2O[C@]2(C)CC[C@@H]2[C@@H]1CC2(C)C,-7.16% (inactive),
Nc1cc([N+](=O)[O-])ccc1Cl,25% (inactive),
c1ccc(-c2ccc(C(c3ccccc3)n3ccnc3)cc2)cc1 (stereo not given),,0.219 µM (active)
c1ccc2occc2c1,,35.6 µM (active)
C=C(C)CCO,1.45% (inactive),
C=CC(=O)O[C@H]1C[C@@H]2CC[C@@]1(C)C2(C)C,-0.281% (inactive),
O=C1OC2(c3ccccc31)c1ccc(O)c(Br)c1Oc1c2ccc(O)c1Br,,63.3 µM (active)
Nc1cccnc1N,-7.91% (inactive),
